Measurements as given in the supplement of paper PMC11732987, “Enantioselective OTUD7B fragment discovery through chemoproteomics screening and high-throughput optimisation” (Communications Chemistry, 2025).

What was measured:
Assay in all cases: log2 ratio of Biotin-Ahx-Ub-VS probe labelling (fragment/DMSO); higher = less target engagement (more negative = stronger competition), active = hit call of the paper (q ≤ 0.05, log2 ratio ≤ -1)
Conditions in all cases: compound concentration: 200 uM; treatment time: 3 h
OTUD6B = target: T1, OTUD6B (UniProt Q8N6M0)
T1 sequence (whole entry): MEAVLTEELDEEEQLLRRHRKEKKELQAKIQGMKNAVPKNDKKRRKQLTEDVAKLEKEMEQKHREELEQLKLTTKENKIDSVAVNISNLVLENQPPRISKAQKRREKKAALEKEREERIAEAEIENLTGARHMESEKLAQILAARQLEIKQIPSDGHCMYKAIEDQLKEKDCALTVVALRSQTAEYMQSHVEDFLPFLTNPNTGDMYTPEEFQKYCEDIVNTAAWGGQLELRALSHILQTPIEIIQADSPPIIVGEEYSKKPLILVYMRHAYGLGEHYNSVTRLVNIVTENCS
Summary of the method: (§1)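 Labelling with Biotin-Ahx-Ub-VS (0.5 µM final, 1 h) followed a 3 h triplicate treatment of HEK293T lysate (495 µg per sample, Tris/CHAPS/IGEPAL buffer with protease inhibitors) with fragment at 200 µM or vehicle. Labelled DUBs were NeutrAvidin-enriched, digested with LysC and trypsin, and run by diaPASEF LC-MS/MS. The values, average log2 fragment/vehicle ratios by unpaired t-test, come from global-median-normalised Spectronaut label-free quantities. Proteins with ≥2 unique peptides were used.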

OTUD7B = target: T2, OTUD7B (UniProt Q6GQQ9)
T2 sequence (whole entry): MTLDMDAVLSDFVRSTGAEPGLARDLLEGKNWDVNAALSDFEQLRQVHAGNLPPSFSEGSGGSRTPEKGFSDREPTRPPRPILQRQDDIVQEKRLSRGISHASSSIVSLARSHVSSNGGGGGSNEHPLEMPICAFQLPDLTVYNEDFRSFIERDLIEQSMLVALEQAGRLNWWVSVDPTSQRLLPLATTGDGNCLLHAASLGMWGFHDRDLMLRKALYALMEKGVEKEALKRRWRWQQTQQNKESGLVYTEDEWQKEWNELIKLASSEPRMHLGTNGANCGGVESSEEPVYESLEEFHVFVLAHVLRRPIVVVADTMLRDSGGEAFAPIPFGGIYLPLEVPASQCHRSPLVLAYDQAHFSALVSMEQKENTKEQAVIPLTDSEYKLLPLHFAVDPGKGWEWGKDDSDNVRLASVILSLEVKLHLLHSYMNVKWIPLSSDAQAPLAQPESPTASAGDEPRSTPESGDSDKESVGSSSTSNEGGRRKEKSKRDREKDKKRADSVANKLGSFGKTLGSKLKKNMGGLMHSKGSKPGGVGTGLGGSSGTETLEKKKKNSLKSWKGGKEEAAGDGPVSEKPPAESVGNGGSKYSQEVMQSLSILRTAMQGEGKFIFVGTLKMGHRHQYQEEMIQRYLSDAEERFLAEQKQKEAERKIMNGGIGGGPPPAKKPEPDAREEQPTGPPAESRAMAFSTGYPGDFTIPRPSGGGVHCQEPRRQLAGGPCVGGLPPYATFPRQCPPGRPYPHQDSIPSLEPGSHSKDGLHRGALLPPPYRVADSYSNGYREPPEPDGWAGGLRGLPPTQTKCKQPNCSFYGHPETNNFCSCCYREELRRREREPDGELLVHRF
Summary of the method: as §1

PRPF8 = PRPF8 (UniProt Q6P2Q9)
Summary of the method: as §1

PSMD7 = target: T3, PSMD7 (UniProt P51665)
T3 sequence (whole entry): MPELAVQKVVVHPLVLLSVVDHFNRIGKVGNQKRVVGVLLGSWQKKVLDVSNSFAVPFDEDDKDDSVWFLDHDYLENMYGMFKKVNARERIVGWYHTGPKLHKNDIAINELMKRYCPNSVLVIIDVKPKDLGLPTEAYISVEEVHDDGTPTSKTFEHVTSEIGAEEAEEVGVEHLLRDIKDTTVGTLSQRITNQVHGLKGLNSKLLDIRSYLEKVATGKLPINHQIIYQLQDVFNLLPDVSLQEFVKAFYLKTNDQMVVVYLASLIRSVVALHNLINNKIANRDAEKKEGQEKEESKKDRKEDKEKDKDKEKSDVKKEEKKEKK
Summary of the method: as §1

UCHL1 = UCHL1 (UniProt P09936)
Summary of the method: as §1

UCHL3 = target: T4, UCHL3 (UniProt P15374)
T4 sequence (whole entry): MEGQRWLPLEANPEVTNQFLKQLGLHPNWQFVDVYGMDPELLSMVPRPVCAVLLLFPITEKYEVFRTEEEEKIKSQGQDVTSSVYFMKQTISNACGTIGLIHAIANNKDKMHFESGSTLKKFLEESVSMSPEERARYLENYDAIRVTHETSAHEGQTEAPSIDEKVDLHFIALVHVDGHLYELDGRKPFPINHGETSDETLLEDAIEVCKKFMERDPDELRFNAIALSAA
Summary of the method: as §1

UCHL5 = target: T5, UCHL5 (UniProt Q9Y5K5)
T5 sequence (whole entry): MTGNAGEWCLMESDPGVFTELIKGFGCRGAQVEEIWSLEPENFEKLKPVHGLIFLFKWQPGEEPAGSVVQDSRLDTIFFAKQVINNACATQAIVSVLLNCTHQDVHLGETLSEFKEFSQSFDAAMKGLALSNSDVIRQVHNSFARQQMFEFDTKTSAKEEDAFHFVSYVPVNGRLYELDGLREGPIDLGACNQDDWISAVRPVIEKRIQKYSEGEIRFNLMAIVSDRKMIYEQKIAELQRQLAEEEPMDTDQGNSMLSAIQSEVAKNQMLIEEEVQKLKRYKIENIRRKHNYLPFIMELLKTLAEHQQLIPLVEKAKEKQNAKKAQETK
Summary of the method: as §1

USP10 = USP10 (UniProt Q14694)
Summary of the method: as §1

USP15 = target: T6, USP15 (UniProt Q9Y4E8)
T6 sequence (whole entry): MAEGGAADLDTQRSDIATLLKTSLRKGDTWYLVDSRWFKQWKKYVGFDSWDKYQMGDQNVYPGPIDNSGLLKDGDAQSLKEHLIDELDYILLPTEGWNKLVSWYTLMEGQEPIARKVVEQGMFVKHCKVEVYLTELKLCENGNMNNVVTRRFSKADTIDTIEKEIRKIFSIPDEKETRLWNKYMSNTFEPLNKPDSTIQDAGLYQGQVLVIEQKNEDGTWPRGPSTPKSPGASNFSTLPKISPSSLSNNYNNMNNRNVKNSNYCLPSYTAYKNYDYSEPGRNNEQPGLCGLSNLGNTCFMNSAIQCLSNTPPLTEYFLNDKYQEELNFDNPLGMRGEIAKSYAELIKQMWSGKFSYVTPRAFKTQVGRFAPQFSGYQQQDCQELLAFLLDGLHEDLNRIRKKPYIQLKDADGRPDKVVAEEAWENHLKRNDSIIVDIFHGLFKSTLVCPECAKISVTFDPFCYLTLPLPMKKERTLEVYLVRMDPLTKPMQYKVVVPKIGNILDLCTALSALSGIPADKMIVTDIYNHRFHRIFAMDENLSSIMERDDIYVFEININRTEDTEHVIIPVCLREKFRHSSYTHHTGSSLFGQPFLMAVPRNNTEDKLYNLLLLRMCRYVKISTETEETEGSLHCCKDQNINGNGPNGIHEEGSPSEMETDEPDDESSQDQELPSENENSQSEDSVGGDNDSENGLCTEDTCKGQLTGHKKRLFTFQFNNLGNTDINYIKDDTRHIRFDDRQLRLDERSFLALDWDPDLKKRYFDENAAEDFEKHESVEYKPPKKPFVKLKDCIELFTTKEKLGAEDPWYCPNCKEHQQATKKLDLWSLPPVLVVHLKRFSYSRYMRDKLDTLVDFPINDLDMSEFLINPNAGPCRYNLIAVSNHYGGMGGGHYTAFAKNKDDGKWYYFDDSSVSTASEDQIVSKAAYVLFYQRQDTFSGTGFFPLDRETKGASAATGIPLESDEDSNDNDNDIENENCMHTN
Summary of the method: as §1

USP16 = USP16 (UniProt Q9Y5T5)
Summary of the method: as §1

Measured: log2 ratio of Biotin-Ahx-Ub-VS probe labelling

Chain of USP16 (Q9Y5T5 whole entry, looked up): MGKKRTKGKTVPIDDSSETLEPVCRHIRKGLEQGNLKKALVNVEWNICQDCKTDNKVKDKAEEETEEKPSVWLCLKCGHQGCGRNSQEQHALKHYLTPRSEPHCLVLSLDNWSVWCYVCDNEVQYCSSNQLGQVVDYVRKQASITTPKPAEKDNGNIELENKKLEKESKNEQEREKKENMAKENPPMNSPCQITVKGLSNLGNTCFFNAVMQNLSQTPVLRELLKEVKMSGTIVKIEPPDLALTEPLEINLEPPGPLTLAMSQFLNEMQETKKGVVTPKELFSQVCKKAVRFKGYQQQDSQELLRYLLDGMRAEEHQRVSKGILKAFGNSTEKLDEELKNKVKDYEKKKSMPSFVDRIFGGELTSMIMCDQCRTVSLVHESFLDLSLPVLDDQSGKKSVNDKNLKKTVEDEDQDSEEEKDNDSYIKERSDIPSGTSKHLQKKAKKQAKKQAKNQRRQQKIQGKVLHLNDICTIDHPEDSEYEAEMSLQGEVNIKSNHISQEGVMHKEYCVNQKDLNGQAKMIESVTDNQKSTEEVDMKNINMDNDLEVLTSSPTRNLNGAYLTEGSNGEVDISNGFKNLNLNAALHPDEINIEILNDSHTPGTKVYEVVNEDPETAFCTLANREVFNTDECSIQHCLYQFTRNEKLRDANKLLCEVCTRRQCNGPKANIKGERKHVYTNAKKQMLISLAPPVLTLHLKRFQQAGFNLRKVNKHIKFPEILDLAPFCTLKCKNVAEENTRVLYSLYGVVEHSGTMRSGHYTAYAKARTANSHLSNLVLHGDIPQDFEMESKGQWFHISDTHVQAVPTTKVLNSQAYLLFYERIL
Chain of USP10 (Q14694 whole entry): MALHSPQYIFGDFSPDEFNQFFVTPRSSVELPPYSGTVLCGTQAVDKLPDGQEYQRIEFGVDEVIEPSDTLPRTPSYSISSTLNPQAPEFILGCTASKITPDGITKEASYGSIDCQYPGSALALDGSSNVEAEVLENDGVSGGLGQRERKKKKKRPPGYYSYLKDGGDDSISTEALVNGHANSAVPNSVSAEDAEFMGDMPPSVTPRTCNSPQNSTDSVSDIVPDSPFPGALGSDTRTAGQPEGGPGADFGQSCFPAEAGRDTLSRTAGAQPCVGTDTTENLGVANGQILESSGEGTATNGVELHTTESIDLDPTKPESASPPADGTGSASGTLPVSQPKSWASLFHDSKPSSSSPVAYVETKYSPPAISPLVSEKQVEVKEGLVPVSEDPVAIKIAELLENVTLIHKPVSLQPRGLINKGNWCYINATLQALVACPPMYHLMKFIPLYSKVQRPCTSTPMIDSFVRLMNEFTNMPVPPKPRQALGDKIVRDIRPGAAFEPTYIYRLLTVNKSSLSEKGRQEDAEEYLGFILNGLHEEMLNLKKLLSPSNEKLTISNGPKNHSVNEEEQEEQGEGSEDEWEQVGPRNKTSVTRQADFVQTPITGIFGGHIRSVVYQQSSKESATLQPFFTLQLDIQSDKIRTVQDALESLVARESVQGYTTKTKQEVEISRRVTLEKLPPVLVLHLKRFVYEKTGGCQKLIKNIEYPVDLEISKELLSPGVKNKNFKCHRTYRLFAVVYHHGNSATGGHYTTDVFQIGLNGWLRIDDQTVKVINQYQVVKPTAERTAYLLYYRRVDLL
Chain of UCHL1 (P09936 whole entry, looked up): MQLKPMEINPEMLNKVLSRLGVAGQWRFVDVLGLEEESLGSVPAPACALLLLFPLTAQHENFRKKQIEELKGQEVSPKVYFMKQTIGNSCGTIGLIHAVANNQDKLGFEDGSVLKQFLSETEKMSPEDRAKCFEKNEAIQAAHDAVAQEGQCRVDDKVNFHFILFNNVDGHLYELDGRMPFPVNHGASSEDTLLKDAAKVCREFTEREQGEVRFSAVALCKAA

CC1CCc2onc(CNC(=O)CCl)c2C1 (stereo not given)
active: UCHL1 -1.33
inactive: OTUD6B -0.0903 | OTUD7B -0.588 | PRPF8 -0.225 | PSMD7 -0.0595 | UCHL3 0.123 | UCHL5 -0.175 | USP10 -0.0579 | USP15 -0.0914 | USP16 0.406
